In PubChem BioAssay (NCI):
Several values for one entry are separate records, joined by “and”; a condition that tells them apart may be missing. Identical values can stand only once. About 79,000 compounds went through this panel and 15% of them were active in at least one assay; those are over-represented in the sample as a whole. Unmarked numbers belong to inactive results. Activity calls are given as the source filed them. No stated cut-off is given here; in the data, active means growth inhibition above about 70%; inactive means the rest.

Tests used:
[1] = NCI Yeast Anticancer Drug Screen. Data for the rad50 strain (AID 155);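 further: 0% = growth of vehicle-only cultures of the same strain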; settings: S. cerevisiae rad50 strain growth inhibition, active compounds read high; at 50.0 µM unless noted
Method in brief: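 DNA repair mutant yeast, compound exposure, growth read-out; inhibition is taken relative to vehicle.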

[2] = NCI Yeast Anticancer Drug Screen. Data for the mec2-1 strain (AID 157); settings: S. cerevisiae mec2-1 strain, active compounds read high; at 50.0 µM unless noted
Method in brief: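 Cells of the genetically defined mec2-1 yeast strain are incubated with test compound. Inhibition of growth is calculated against vehicle-treated controls.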

[3] = NCI Yeast Anticancer Drug Screen. Data for the sgs1 mgt1 strain (AID 161);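 further: 0% = growth of cultures given vehicle only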; settings: S. cerevisiae sgs1 mgt1 strain, active compounds read high; at 50.0 µM unless noted
Method in brief: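 Read-out: growth inhibition vs vehicle controls. Cells: mutant yeast strain deficient in DNA damage repair.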

[4] = NCI Yeast Anticancer Drug Screen. Data for the cln2 rad14 strain (AID 165);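 further: 0% = growth equal to vehicle treated cultures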; settings: S. cerevisiae cln2 rad14 strain, active compounds read high; at 50.0 µM unless noted
Method in brief: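 The screen exposed genetically defined yeast (cln2 rad14) to test compounds and scored growth inhibition relative to vehicle-treated controls.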

[5] = NCI Yeast Anticancer Drug Screen. Data for the bub3 strain (AID 167); settings: S. cerevisiae bub3 mutant strain, active compounds read high; at 50.0 µM unless noted
Method in brief: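 In this screen, a yeast mutant lacking normal mitotic checkpoint function is challenged with compound. Relative growth versus vehicle gives the inhibition value.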

[6] = NCI Yeast Anticancer Drug Screen. Data for the mlh1 rad18 strain (AID 175); settings: S. cerevisiae mlh1 rad18 strain growth inhibition, active compounds read high; at 50.0 µM unless noted
Method in brief: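 Compound-treated yeast growth, normalised to vehicle controls. Strain bears defined DNA repair mutations.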

Row | SMILES | growth inhibition [1] | growth inhibition [2] | growth inhibition [3] | growth inhibition [4] | growth inhibition [5] | growth inhibition [6]
1 | NC(=O)C(=CN1CC(=O)NC1=S)C(N)=O | -23.3% | -23.4% | -2.4% | 9.85% | -9.05% | 17.1%
2 | C1CSCCSS[C@@H]2CCCCC2SC1 (some centres undefined) | -12.8% | -25.1% | -0.55% | -11.9% | -12.1% | -17.1%
3 | COC(=O)C(Cc1ccc(N(C)C)cc1)(NC(=O)c1ccccc1)P(=O)(OC)OC (centres undefined) | -17.8% | 10.8% | -28.2% | 1.9% | 4.4% | -5.4%
4 | CS/C(C)=N/OC(=O)NCCCCNc1ccc(N=[N+]=[N-])cc1 | 13.9% | -4.15% | 5.4% | 36.7% | 4.5% | 0.6%
5 | CC1=N/C(=C\c2cccc([N+](=O)[O-])c2)C(=O)O1 | -6.9% | -30.8% | 5.1% | 3.35% | -10.7% | 13.5%
6 | O=C(O)/C=C(/CC(=O)O)C(=O)O | -34.9% | -11.3% | -17.2% | 0.35% | -27.8% | -7.45%
7 | S=C(NCc1cccc(Cl)c1)Nc1ccccc1 | -4.65% | 27.9% | 14.2% | -24.9% | 29.6% | 24.4%
8 | CCOC(=O)c1[nH]c(C)c(/C=N/O)c1C | 22.9% | -1.8% | 6.65% | 13.6% | 10.1% | 15.2%
9 | OCCc1ccc2ccccc2n1 | 6.05% | 14.2% | 10.7% | 6.2% | -0.8% | 3.5%
10 | Cc1cc2nc3c(C(OC4OC(CO)C(O)C(O)C4O)C(O)CO)nn(-c4ccc(F)cc4)c3nc2cc1C (centres undefined) | 3.6% | -6.85% | -47.7% | 25.6% | 3.45% | 1%
11 | [CH3][Sn]([CH3])([S]P(=S)(c1ccccc1)c1ccccc1)[S]P(=S)(c1ccccc1)c1ccccc1 | 25.1% | 31.7% | 18.7% | -15.8% | 19.1% | 43.9%
12 | Cc1ccc(-c2nc3ccc(Cl)cc3[nH]2)cc1 | -10.7% | 9.1% | 41.6% | 17.1% | 30.1% | 42.1%
13 | CCCNC(=O)NS(=O)(=O)c1ccc(Cl)cc1 | -4.15% and -5.15% | 0.2% and -0.4% | 4.2% and 1.6% | 15.6% and -26.4% | 11.7% and 23.1% | 38.3% and -7.15%
14 | CCC(=O)C(C)=O | 16.9% | 3.9% | 13.1% | -4% | 0.15% | 11.7%
15 | N#C/C(=C\c1c[nH]c2ccccc12)C(N)=O | 13.6% and 2.05% | 5.15% and -7.45% | 7.3% | 18.8% | -7.3% | 22.5% and 5.8%
16 | CC(C)c1ccccc1O | 34.9% | 30.7% | 9.95% | 8.8% | 0.45% | 22.4%
17 | CCCCn1cnc2c(SC)ncnc21 | -8.1% | -23.9% | -18.4% | -0.35% | -32.8% | -3.65%
18 | CCCCCCCC1C(=O)OC2CC3C(C)=CC(=O)C(O)C3(C)C3C4(O)OCC23C1C(C)C4O (centres undefined) | 91.5% (active) | 92.3% (active) | 91% (active) | 91.4% (active) | 90.2% (active) | 92.1% (active)
19 | CCOc1ccc(N2C(=O)/C(=C/c3ccc(N(CCC#N)CCC#N)cc3)N=C2c2cc([N+](=O)[O-])ccc2Cl)cc1 | 5.85% | -1.15% | -9.8% | 17.8% | 9.3% | -6.6%
20 | Nc1nc(N)c2ncn(Cc3ccccc3)c2n1 | -41.2% | -34.4% | -9.95% | -14.1% | -16.1% | -13.9%

Row | SMILES | growth inhibition [1] | growth inhibition [2] | growth inhibition [3] | growth inhibition [4] | growth inhibition [5] | growth inhibition [6]
21 | CC(=O)[CH-]C(=O)c1ccccc1.CC(=O)[CH-]C(=O)c1ccccc1.CC1(C)OCC(C2OC3OC(C)(C)OC3C2[O-])O1.CC1(C)OCC(C2OC3OC(C)(C)OC3C2[O-])O1.[Ti+4] (centres undefined) | 29.9% | 5.65% | 14.8% | 14.9% | 27.9% | 20.2%
22 | COc1ccc(N=C2C(=Nc3ccc(OC)cc3)N(c3ccccc3)C(=S)N2N=C=C2Sc3ccccc3N2C)cc1 | -13.2% | -24% | -18.4% | -8.3% | -4.05% | -32%
23 | CCOC(C)C(Nc1ccc(C(=O)O)cc1)C(=O)Nc1ccc(C(=O)O)cc1 (centres undefined) | 9.8% | 2% | 4.5% | -29.4% | -5.6% | -10.7%
24 | CCCCCCCCC(=O)NCCOC | 10.9% | 2.8% | 5.8% | -20.8% | -2.95% | 10.6%
25 | Nc1ncc(C(=O)O)s1 | -17.3% | -4.6% | -23.1% | 7.35% | 3.35% | -4.8%
26 | C(=Nc1ccc(N=Cc2ccco2)cc1)c1ccco1 | 10.8% | 2.3% | 0.5% | -8.1% | -8.5% | 7.35%
27 | CCCCCCCCCCCC[N+](C)([O-])CCCCCC[N+](C)([O-])CCCCCCCCCCCC (centres undefined) | 96.2% (active) | 98.7% (active) | 97.8% (active) | 96.5% (active) | 96.5% (active) | 97% (active)
28 | OC(CCN1CC2CCC(CC2)C1)(Cc1ccccc1)c1cccs1 (centres undefined) | 6.75% | 2.7% | 21.1% | 11.2% | 17.1% | 32.5%
29 | O=C1NC(N2CCOCC2)=N/C1=C\c1cccs1 | -8.45% | 5.05% | 13.2% | 32.3% | 1.05% | -34%
30 | C#CCOCC12C=CC(O1)C1C(=O)N(C)C(=O)C12 (centres undefined) | -11.4% and 8.1% | 33.5% and 38.6% | 8.75% and -3.95% | 7.65% and 36.2% | 24.6% and 33.4% | -13.3% and 6.25%
31 | Cc1nc2ncnc(N)c2[nH]1 | 3.55% | -11% | -12.5% | -28.7% | 11.2% | -5.95%
32 | CCN(CCN1CCCCC1)c1ccccn1 | 11% | 1.3% | 11.4% | -35.7% | 7.45% | -10.9%
33 | NC(=S)Nc1ccc(Br)cc1 | -0.85% | 23.6% | 25.5% | 34.8% | -4.05% | 7.6%
34 | N=c1ccccn1CC(O)COc1ccc(Cl)cc1 (centres undefined) | 11.8% | -10.1% | -8.85% | -17.9% | -2.5% | -16.6%
35 | O=[N+]([O-])c1cccc(SSc2cccc([N+](=O)[O-])c2)c1 | 0.45% and -34.8% | -16.1% and -57% | -1.8% and -61.9% | -2.95% and -12.7% | -3.1% and -35.6% | -1.3% and -65.8%
36 | CCNc1cccc(C)c1 | 28.9% | -10.7% | -16.2% | -33.8% | 12.8% | 23.1%
37 | Cc1ccc(=O)[nH]n1 | -3.25% and -31.6% | -21.7% and -16.3% | -9.8% and -17.8% | -8.35% and -28.9% | -16.1% and -27.5% | 3.75% and -20%
38 | CCC1CC(C)=CCN1S(=O)(=O)c1ccc(C)cc1 (centres undefined) | -12.6% | -2.3% | 4.4% | 18.6% | 12.2% | 2.35%
39 | CCOC(=O)CN(c1ccccc1)c1nc(=[N+](C)C)ss1 | 7.05% | 0.65% | 6.8% | 2.55% | 1.35% | 22.9%
